One may read the inhibition as the relative decrease from the control value, in per cent.

The nature of assay [1]: antimalarial activity against Dd2 strain (AID 2302;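 active = growth inhibition above 50% at the single 2 µM test dose, taken to imply half-maximal potency below 2 µM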;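 note: 0% = DMSO untreated growth and 100% = chloroquine plus artemisinin killed control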). To be noted: P. falciparum Dd2 in RBCs, LDH growth readout, 72 h; at 2 µM; stronger effect = higher value.
Assay [2] is described as follows: HepG2 cytotoxicity, primary screen, cytotoxicity control for P. falciparum antimalarial project, cell-based, ATP luminescence (AID 2303;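 active = inhibition above 50%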;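 note: 0% = DMSO wells and 100% = digitonin-killed cells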). To be noted: HepG2 viability, 24-48 h, at 10 µM, stronger effect = higher value.
Assay [3] has as its target L-lactate dehydrogenase (Plasmodium falciparum (isolate CDC / Honduras)) (UniProt Q27743). Nature of the assay: PfLDH activity inhibition – cell lysate, 3D7 strain, counter-screen for P. falciparum growth inhibition project (AID 2304).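 Note: 0% = vehicle and 100% = reference inhibitor.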 The following applies: P. falciparum 3D7 crude extract, LDH APAD/NBT absorbance; at 2 µM; stronger effect = higher value. In general terms: A counterscreen serves to expose hits that act by an unwanted route or on another target.

The nature of assay [4]: inhibition of 3D7 malaria parasite growth – strain 3D7 (AID 2306).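 Note: 0% = DMSO wells and 100% = chloroquine plus artemisinin control wells.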 The following applies: P. falciparum 3D7 erythrocytic growth, LDH absorbance, 72 h; at 2 µM; stronger effect = higher value.
Assay [5] has as its target Calcium-dependent protein kinase 1 (Plasmodium falciparum (isolate 3D7)) (UniProt P62344). The experiment in a line: PfCDPK1 kinase inhibitors, biochemical, TCAMS library (AID 1159585; cut-off not given, nearly all actives have IC50 up to about 0.98 µM;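 note: inhibitors leave more ATP so luminescence rises with inhibition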). To be noted: recombinant PfCDPK1, Kinase-Glo ATP depletion luminescence.
For assay [6], the target named is Plasmodium falciparum protein kinase 6 (PK6, PF3D7_1337100) (UniProt Q8IDW1). The experiment in a line: PfPK6 kinase inhibitors, biochemical, TCAMS library (AID 1159586). The following applies: recombinant PfPK6, Kinase-Glo ATP depletion luminescence. (In general: In Kinase-Glo more light means more ATP remaining.)
Assay [7] has as its target Protein kinase 7 (PK7), Plasmodium falciparum 3D7 (PF3D7_0213400) (UniProt Q7YTF7). Nature of the assay: inhibition of Plasmodium PK7 catalytic activity – biochemical, TCAMS antimalarial set, Kinase-Glo luminescence (AID 1159587). To be noted: recombinant PfPK7, Kinase-Glo ATP depletion luminescence.
In assay [8] the target is Calcium-dependent protein kinase 4 (Plasmodium falciparum (isolate 3D7)) (UniProt Q8IBS5). Nature of the assay: PfCDPK4 kinase inhibitors, biochemical, TCAMS library (AID 1159588; cut-off not given, nearly all actives have IC50 up to about 0.91 µM). To be noted: recombinant PfCDPK4, Kinase-Glo ATP depletion luminescence.

A number with no mark means an inactive call. For part of these data: Results with a measured potency or affinity are listed apart. The source made the active and inactive calls. Unless noted, the rule behind the calls is not given here.

Calcium-dependent protein kinase 4 (Plasmodium falciparum (isolate 3D7)), sequence (Q8IBS5 whole entry, looked up): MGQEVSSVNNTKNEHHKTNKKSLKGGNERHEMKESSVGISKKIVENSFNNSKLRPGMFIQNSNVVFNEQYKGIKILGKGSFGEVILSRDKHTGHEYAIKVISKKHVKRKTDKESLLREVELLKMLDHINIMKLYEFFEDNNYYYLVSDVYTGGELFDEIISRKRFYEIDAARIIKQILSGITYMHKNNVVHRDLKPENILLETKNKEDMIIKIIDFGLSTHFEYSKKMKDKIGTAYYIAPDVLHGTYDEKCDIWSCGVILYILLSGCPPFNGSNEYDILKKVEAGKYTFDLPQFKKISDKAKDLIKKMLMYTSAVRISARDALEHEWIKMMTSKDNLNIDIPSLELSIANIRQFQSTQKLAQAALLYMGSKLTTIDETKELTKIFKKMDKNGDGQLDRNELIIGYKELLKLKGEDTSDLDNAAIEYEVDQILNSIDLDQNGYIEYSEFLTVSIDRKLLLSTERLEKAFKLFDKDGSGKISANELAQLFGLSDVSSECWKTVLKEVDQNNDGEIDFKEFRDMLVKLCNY
Protein kinase 7 (PK7), Plasmodium falciparum 3D7 (PF3D7_0213400), sequence (Q7YTF7 1-343): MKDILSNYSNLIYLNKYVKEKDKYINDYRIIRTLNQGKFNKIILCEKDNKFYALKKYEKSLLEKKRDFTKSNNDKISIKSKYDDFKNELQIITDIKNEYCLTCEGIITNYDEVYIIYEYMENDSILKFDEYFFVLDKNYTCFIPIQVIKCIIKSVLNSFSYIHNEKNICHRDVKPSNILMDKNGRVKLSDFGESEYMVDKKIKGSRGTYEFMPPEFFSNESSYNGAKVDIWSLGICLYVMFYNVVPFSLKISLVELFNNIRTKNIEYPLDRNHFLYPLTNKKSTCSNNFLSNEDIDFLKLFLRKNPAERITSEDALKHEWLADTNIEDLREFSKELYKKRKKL
Plasmodium falciparum protein kinase 6 (PK6, PF3D7_1337100), sequence (Q8IDW1 1-305): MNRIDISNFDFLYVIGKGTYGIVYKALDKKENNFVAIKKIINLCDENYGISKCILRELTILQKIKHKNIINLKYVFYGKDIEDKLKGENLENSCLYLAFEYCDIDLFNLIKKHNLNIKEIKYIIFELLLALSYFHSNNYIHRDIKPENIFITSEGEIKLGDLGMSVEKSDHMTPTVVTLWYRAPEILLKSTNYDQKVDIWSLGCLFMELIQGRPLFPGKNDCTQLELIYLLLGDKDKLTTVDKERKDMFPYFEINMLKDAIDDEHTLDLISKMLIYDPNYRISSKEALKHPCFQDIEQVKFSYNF
L-lactate dehydrogenase (Plasmodium falciparum (isolate CDC / Honduras)), sequence (Q27743 whole entry, looked up): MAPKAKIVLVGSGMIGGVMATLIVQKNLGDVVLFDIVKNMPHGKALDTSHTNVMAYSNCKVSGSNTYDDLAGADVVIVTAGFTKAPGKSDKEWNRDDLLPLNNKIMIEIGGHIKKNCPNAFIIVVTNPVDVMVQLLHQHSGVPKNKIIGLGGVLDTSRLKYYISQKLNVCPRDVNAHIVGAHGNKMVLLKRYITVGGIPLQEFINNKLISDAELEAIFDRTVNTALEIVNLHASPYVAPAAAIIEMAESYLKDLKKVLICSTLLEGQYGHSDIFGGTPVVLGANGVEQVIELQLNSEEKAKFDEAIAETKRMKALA
Calcium-dependent protein kinase 1 (Plasmodium falciparum (isolate 3D7)), sequence (P62344 whole entry, looked up): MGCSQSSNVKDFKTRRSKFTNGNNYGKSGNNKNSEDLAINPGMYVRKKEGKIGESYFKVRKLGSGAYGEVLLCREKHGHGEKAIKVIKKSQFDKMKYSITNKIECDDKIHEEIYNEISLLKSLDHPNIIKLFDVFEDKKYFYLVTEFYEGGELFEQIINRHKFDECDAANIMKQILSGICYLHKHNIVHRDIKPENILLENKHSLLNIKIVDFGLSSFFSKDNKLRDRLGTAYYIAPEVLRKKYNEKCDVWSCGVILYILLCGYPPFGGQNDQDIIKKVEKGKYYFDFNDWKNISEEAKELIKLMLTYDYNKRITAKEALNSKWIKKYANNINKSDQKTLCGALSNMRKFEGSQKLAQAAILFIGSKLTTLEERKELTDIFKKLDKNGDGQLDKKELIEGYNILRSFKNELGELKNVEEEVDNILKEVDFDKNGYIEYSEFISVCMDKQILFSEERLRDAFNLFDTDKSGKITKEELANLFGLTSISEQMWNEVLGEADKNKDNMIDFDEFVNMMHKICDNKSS

Regarding `COc1ccc2nccc(NCC3(O)CCC(NCc4ccc5c(n4)NC(=O)CS5)CC3)c2n1` (centres undefined), the growth inhibition was 23% in assay [1] and 100% (active) in assay [4]. In addition, the inhibition in assay [2] is 16%; in assay [3], 3%. The outcome in assay [5], in assay [6], in assay [7] and in assay [8] was inactive.
Take `CN1CCN(c2ccnc3ccc(NC(=O)Nc4ccc(Cl)cc4)cc23)CC1`: the growth inhibition in assay [1] was 99% (active); in assay [4] it was 103% (active). The inhibition in assay [2] was 11%; in assay [3] it was 0%. The outcome in assay [5], in assay [6], in assay [7] and in assay [8] was inactive.
Take `CCC(C)NS(=O)(=O)c1ccc2nc(Nc3cccc(SC)c3)n(C(C)C(C)C)c2c1` (centres undefined): the growth inhibition is 70% (active) in assay [1] and 94% (active) in assay [4]. Further, the inhibition is -1% in assay [2] and 2% in assay [3]. The outcome in assay [5], in assay [6], in assay [7] and in assay [8] was inactive.
`Cc1cnc(-c2ccc(NC(=O)c3coc4ccc(N5C[C@@H](C)N(C)[C@@H](C)C5)cc34)cc2)o1`: the growth inhibition in assay [1] was 39%; in assay [4], 96% (active). Also, the inhibition is 18% in assay [2] and 1% in assay [3]. For the same compound, the outcome in assay [5], in assay [6], in assay [7] and in assay [8] was inactive.
For `CCn1ccc2c(N3CCCC3=O)cc(C(=O)N[C@@H](Cc3ccccc3)[C@H](O)CNC(C)(C)CCCC(C)C)cc21`, the growth inhibition in assay [1] is 98% (active); in assay [4], 96% (active). Further, the inhibition in assay [2] was 11%; in assay [3], -3%. The result in assay [5], in assay [6], in assay [7] and in assay [8] was inactive.
`Cc1cccc(-c2nn(-c3ccccc3)cc2C(=O)Nc2nnc(C)o2)c1`: the growth inhibition in assay [1] was 63% (active); in assay [4], 84% (active). The results for the inhibition in assay [2] and in assay [3] were 38% and 4%, respectively. The result in assay [5], in assay [6], in assay [7] and in assay [8] was inactive.
For `O=C1CCCC1Sc1nc2ccccc2c(=O)n1-c1ccc(Cl)c(Cl)c1` (centres undefined), the growth inhibition in assay [1] is 42%; in assay [4], 97% (active). Besides, the figures for the inhibition in assay [2] and in assay [3] were 10% and 0%, respectively. The result in assay [5], in assay [6], in assay [7] and in assay [8] was inactive.
Consider `COc1cc(NC(=O)Nc2cccc3ccccc23)c(OC)cc1Cl`, for which the growth inhibition in assay [1] was 71% (active); in assay [4] it was 97% (active). Besides, the inhibition in assay [2] is -12%; in assay [3] it was 3%. The outcome in assay [5], in assay [6], in assay [7] and in assay [8] was inactive.
As for `CCc1nc2nc(C)cc(Nc3ccc(F)c(Cl)c3)n2n1`, the results for the growth inhibition in assay [1] and in assay [4] were 77% (active) and 90% (active), respectively. Besides, the inhibition is 2% in assay [2] and -3% in assay [3]. In addition, the result in assay [5], in assay [6], in assay [7] and in assay [8] was inactive.
On to `CN1CCCC(CN2CCN(Cc3ccc(-c4ccc(-c5nc6ccccc6[nH]5)cc4)cc3)CC2)C1` (centres undefined), for which the growth inhibition is 100% (active) in assay [1] and 101% (active) in assay [4]. Besides, the inhibition in assay [2] was 69% (active); in assay [3], 0%. For the same compound, the outcome in assay [5], in assay [6], in assay [7] and in assay [8] was inactive.
As to `Fc1ccc2[nH]c3c(NCCN4CCCCC4)ncnc3c2c1`, the growth inhibition was 44% in assay [1] and 99% (active) in assay [4]. Moreover, the results for the inhibition in assay [2] and in assay [3] were 24% and 0%, respectively. Also, the outcome in assay [5], in assay [6], in assay [7] and in assay [8] was inactive.
In the case of `Cc1cccc2[nH]c(-c3ccc(-c4ccc(CNCc5cccc(N)c5)cc4)cc3)nc12`, the results for the growth inhibition in assay [1] and in assay [4] were 84% (active) and 102% (active), respectively. The inhibition in assay [2] was 12%; in assay [3], -9%. Moreover, the result in assay [5], in assay [6], in assay [7] and in assay [8] was inactive.
On to `COc1ccccc1C1CCN(C2CCC(NC(=O)/C=C/c3ccc(C(F)(F)F)cc3)CC2)CC1` (centres undefined), for which the growth inhibition in assay [1] was 7%; in assay [4], 88% (active). The inhibition in assay [2] was 57% (active); in assay [3], 4%. Also, the result in assay [5], in assay [6], in assay [7] and in assay [8] was inactive.
For `Cc1ccccc1C1CCN(C2CCC(NC(=O)/C=C/c3ccc4c(c3)OC(F)(F)O4)CC2)CC1` (centres undefined), the growth inhibition in assay [1] is 39%; in assay [4], 100% (active). The inhibition in assay [2] was 75% (active); in assay [3], 2%. Besides, the result in assay [5], in assay [6], in assay [7] and in assay [8] was inactive.
With `CC(C)N1CCN(C(=O)c2ccc(CNCCCN3CCN(c4ccccc4C(F)(F)F)CC3)s2)CC1`, the results for the growth inhibition in assay [1] and in assay [4] were 42% and 98% (active), respectively. Further, the results for the inhibition in assay [2] and in assay [3] were 32% and -7%, respectively. Moreover, the result in assay [5], in assay [6], in assay [7] and in assay [8] was inactive.
On to `N#CC1(CCCNCCc2ccc(O)cc2)CCCc2c(O)cccc21` (centres undefined), for which the growth inhibition is 3% in assay [1] and 95% (active) in assay [4]. For the same compound, the inhibition is -2% in assay [2] and -5% in assay [3]. The outcome in assay [5], in assay [6], in assay [7] and in assay [8] was inactive.
As for `COc1ccc(CCN(C)CCOc2ccc(NC(=O)c3ccc([N+](=O)[O-])c4c(=O)c5ccccc5[nH]c34)cc2)cc1OC`, the growth inhibition was 25% in assay [1] and 91% (active) in assay [4]. Besides, the inhibition in assay [2] is 38%; in assay [3] it was -2%. Also, the result in assay [5], in assay [6], in assay [7] and in assay [8] was inactive.
With `C[C@H](Cc1ccc(C[C@@H](C)NC[C@H](O)c2cccc(Cl)c2)cc1)NC[C@H](O)COc1ccccc1`, the growth inhibition was 60% (active) in assay [1] and 96% (active) in assay [4]. Besides, the inhibition was 99% (active) in assay [2] and -2% in assay [3]. Further, the outcome in assay [5], in assay [6], in assay [7] and in assay [8] was inactive.

Values taken from PubChem BioAssay.
